Measurements reported in PubChem BioAssay AID1578 (Sanford-Burnham Center for Chemical Genomics, 2009).
Among all 290,000 compounds or so, about 3,000 (1%) were called active. No stated cut-off is given here; in the data, active means inhibition mostly above about 36% (no sharp cut-off); inactive means mostly below about 34%. Shown is part of a subset that was picked to be rich in actives.

Assay: inhibition of NOD1-driven NF-kB reporter – cell-based, luminescence, uHTS, primary screen (AID 1578);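 further: HEK-293T reporter cells stimulated with the NOD1 agonist gamma-tri-DAP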
Details: NOD1-driven NF-kB luciferase reporter cells, at 4 µM, hits give high values

Structure (SMILES) | inhibition
COC(=O)c1cc(C)nc2c1C(=O)C(=O)C=C2N1CCOCC1 | -6.2% (inactive)
COc1cc(NC(=O)c2ccc([N+](=O)[O-])o2)ccc1NC(=O)c1cccs1 | 9.1% (inactive)
O=C(Nc1ccccn1)c1ccc2ccccc2c1O | -61.1% (inactive)
CC(=O)Nc1nc(-c2ccc3c(c2)OCO3)cs1 | 1.1% (inactive)
CCOc1ccc(Cl)cc1CNCCCSc1ncccn1 | 5.6% (inactive)
Cc1nn(-c2ccccc2Cl)c(Cl)c1/C=N/Nc1nc2ccccc2s1 | 87.9% (active)
Cc1sc2ncnc(N3CCN(Cc4ccccc4)CC3)c2c1-c1ccccc1 | 43.2% (inactive)
CCn1c(C)c(C(C)=O)cc(C#N)c1=O | -4.6% (inactive)
COC(=O)c1ccc(CN2C(=O)C(C)N(C(=O)c3c(F)cccc3F)c3ccccc32)cc1 (stereo not drawn) | -2.1% (inactive)
COc1ccc(CN(C)c2nc(-c3cccnc3)nc3ccccc23)cc1OC | 36.1% (inactive)
CCC1C/C(=C\c2cccnc2)C(=O)/C(=C/c2cccnc2)C1 (stereo not drawn) | 103% (active)
O=C(Cn1ncc(Cl)c(Cl)c1=O)N1CCN(S(=O)(=O)c2ccc3ccccc3c2)CC1 | 48.9% (inactive)
Cc1ccc(C(=O)N2CCN=C2SCc2ccc([N+](=O)[O-])cc2)cc1 | 35.5% (inactive)
COc1ccc(-c2nnc(SCC(=O)N(Cc3ccccc3)C(C)(C)C)o2)cc1OC | 58.8% (active)
CN(C)CCCN(Cc1ccccc1)C(=S)NCc1ccccc1 | -3.5% (inactive)
Cc1cc(O)c(C(=O)/C=C/c2ccccc2)c(=O)o1 | 0.7% (inactive)
Cc1cc(C)cc(N(C(C)C(=O)NCCC2=CCCCC2)S(C)(=O)=O)c1 (stereo not drawn) | 15% (inactive)
COc1ccccc1CNC(=O)Cn1nnnc1CN(C)C(C)C | -103% (inactive)
Cc1ccc(NC(=O)c2cc(-n3cnnc3)ccc2Cl)cc1 | -21.5% (inactive)
COc1cc(C(=O)Nc2sc3c(c2C(=O)O)CCC3)cc(OC)c1OC | 7.5% (inactive)
O=C(O)Cc1ccc(NC(=S)NCc2ccco2)cc1 | -27.1% (inactive)
CC(=O)Nc1ccc(S(=O)(=O)N2CCC(C(=O)NCCC(=O)Nc3ccccc3)CC2)cc1 | -17.6% (inactive)
CC(=O)N1CCn2c3c(c(=O)c4cc(C)ccc42)CCC31 (stereo not drawn) | -6.4% (inactive)
O=C(Nc1ccccc1)Nc1cc(OCC(F)(F)F)cc(OCC(F)(F)F)c1 | -5.2% (inactive)

Structure (SMILES) | inhibition
COc1ccc(NC(=O)c2cc([N+](=O)[O-])ccc2N2CCCC2)cc1 | -23.7% (inactive)
CCOC(=O)c1c(C)[nH]c(C(=O)CN2C(=O)NC(C)(CC(C)C)C2=O)c1C (stereo not drawn) | -30.4% (inactive)
O=C(/C(=N\Nc1ccc(Br)cc1)Sc1nnnn1-c1ccccc1)c1ccccc1 | -15% (inactive)
Nc1nonc1C(=O)N/N=C/c1ccc(Br)o1 | -6% (inactive)
CCOC(=O)c1c(C)[nH]c(C)c1C(=O)CSc1nc2ccccc2c(=O)n1-c1ccc(C)cc1 | -25.1% (inactive)
CN1C(=O)c2cccc(NC(=O)C3CCCCC3)c2C1=O | -4% (inactive)
Cn1c(=O)c([N+](=O)[O-])c(Cl)c2ccccc21 | -31.4% (inactive)
COc1ccnc(Oc2ccc(F)cc2)c1C(=O)N/C=N/OCc1ccc(F)cc1 | -24% (inactive)
O=C(Nc1nccs1)c1cn2ccccc2n1 | 22.8% (inactive)
COc1ccc(C2c3[nH]c4ccccc4c3CCN2CCCn2cccn2)c(C)c1C (stereo not drawn) | -26.9% (inactive)
C=CCNc1cnn(-c2ccc(C)cc2)c(=O)c1Sc1ccc(C)cc1 | 11.6% (inactive)
CCc1cccc(N(C(=O)c2csnn2)C(C(=O)NC2CCCC2)c2cccnc2)c1 (stereo not drawn) | -10.2% (inactive)
COC(=O)c1nn(-c2ccc3c(c2)CCN3C(C)=O)cc1O | 78.5% (active)
COc1ccc(OC)c(-c2csc(NC(=O)Cc3ccc(OC)c(OC)c3)n2)c1 | 25.1% (inactive)
NS(=O)(=O)c1ccc(CCNC(=O)c2cc(-c3cc(Cl)ccc3O)n[nH]2)cc1 | -5.8% (inactive)
N#CC1(c2ccccc2)CCCN1C(=O)c1ccco1 (stereo not drawn) | 7.3% (inactive)
Cc1cccc2sc(N(CCCN(C)C)C(=O)c3ccc(S(=O)(=O)N4CCc5ccccc5C4)cc3)nc12 | 13% (inactive)
CCN(CC)C(=S)SC1=CCS(=O)(=O)C1 | -17.5% (inactive)
CCOC(=O)C1CCCN(C(=O)CNC(=O)Cn2ccc3ccccc3c2=O)C1 (stereo not drawn) | -4.8% (inactive)
COc1cc2c(cc1OC)C(c1ccccc1)N(C(=O)CCl)CC2 (stereo not drawn) | 43.6% (inactive)
O=C1N/C(=N/S(=O)(=O)c2ccccc2)S/C1=C/c1cccnc1 | -12.1% (inactive)
Cn1c(-c2ccccc2)cnc1SCC(=O)N1CCCCC1 | 32% (active)
CCn1c(=O)c(C(=O)NCc2ccccc2)c(O)c2ccccc21 | -12.4% (inactive)
C/C(=N\NC(=O)c1ccccc1NC(=O)c1ccc(Cl)cc1)c1ccncc1 | 60.4% (active)

Structure (SMILES) | inhibition
CC1CC(C)CN(Cc2nc(N)nc(Nc3ccc4ccccc4c3)n2)C1 (stereo not drawn) | -11.4% (inactive)
CCN1CCN(Cc2ccc(NC(=O)c3cc(NC(=O)C(=O)c4c[nH]c5ccccc45)cc(OC)c3)cc2C(F)(F)F)CC1 | -3.5% (inactive)
CC1CCCN(c2ccc3nc4ccccc4c(=O)n3n2)C1 (stereo not drawn) | 28.3% (inactive)
O=C1CC(c2nc3ccccc3[nH]2)CN1Cc1ccccc1 (stereo not drawn) | -15% (inactive)
C=CCN=C1NN=C(c2ccc3c(c2)OCCO3)CS1 | 67.8% (active)
O=c1oc2ccccc2cc1-c1cn(-c2ccccc2)c(=S)[nH]1 | 98.5% (active)
O=C(CSc1nnc(-c2cccnc2)n1Cc1ccccc1)NCc1ccco1 | 8.8% (inactive)
CCOC(=O)C1=C(Cc2ccc(OC)cc2)C(=O)c2ccccc2C1=O | 3.6% (inactive)
CCOc1ccc(C(=O)Nc2cccc3ncccc23)cc1Cl | 8.8% (inactive)
COc1ccc(-n2c(Cc3cccn3C)nnc2SCC(=O)Nc2ccc(Cl)cc2)cc1 | 39.9% (inactive)
CS(=O)(=O)c1nc2ccccc2n1Cc1ccccc1 | 13.9% (inactive)
CC(=O)Nc1cccc(Cl)c1C(=O)O | -21.4% (inactive)
COc1nc(N/N=C/c2ccc(C)cc2)nc(N2CCCCC2)n1 | -27.3% (inactive)
Cc1cc(N)c2ccccc2n1 | -45.9% (inactive)
COc1ccc(OC)c(-n2nnnc2SCC(=O)N2CCN(C(=O)c3ccco3)CC2)c1 | -16.1% (inactive)
CCCSC(=S)c1c(C)[nH]n(-c2ccccc2)c1=O | 50.5% (active)
O=C(O)/C=C/c1ccccc1[N+](=O)[O-] | 2.2% (inactive)
COc1ccc(CC(=O)N2CCN(c3cccc(C)c3C)CC2)cc1 | -24.5% (inactive)
CC(C)CC(=O)NC(C)C(c1cccs1)N1CCOCC1 (stereo not drawn) | -10.9% (inactive)
COc1ccccc1N1CCN(C(=O)C(C)N(c2ccc(C)cc2)S(C)(=O)=O)CC1 (stereo not drawn) | -7.9% (inactive)
COc1ccc(-c2cn[nH]c2-c2ccc(OCc3ccc([N+](=O)[O-])cc3)cc2O)cc1 | 91.5% (active)
COc1ccc(C(=O)Nn2c(SCC(=O)NC3CCCC3)nc3ccccc3c2=O)cc1 | 12.9% (inactive)
Cc1ccc(-n2[nH]c(C)c(/C=N/NC(=O)c3ccc([N+](=O)[O-])cc3)c2=O)c(C)c1 | -20.9% (inactive)
O=C(NC1CCCN(c2ccc(C(F)(F)F)cn2)C1)c1ccncc1 (stereo not drawn) | -22% (inactive)

Structure (SMILES) | inhibition
O=C(CCN1C(=O)/C(=C/c2ccccc2)SC1=S)NNC(=O)c1ccncc1 | -47.5% (inactive)
O=C(Nc1nonc1NC(=O)c1cccs1)c1cccs1 | 58.9% (active)
COc1ccccc1N1CCN(CC(O)c2ccc3cc[nH]c3c2)CC1 (stereo not drawn) | -10.9% (inactive)
CC(C)C(Sc1nc(-c2ccccc2)cc(-c2ccccc2)c1C#N)C(=O)O (stereo not drawn) | 52.9% (active)
CC(C)N1CCC(N2CCN(Cc3nc4ccccc4s3)CC2CCO)CC1 (stereo not drawn) | -1.8% (inactive)
O=Cc1ccc(OC(=O)CCCCC(=O)Oc2ccc(C=O)cc2)cc1 | 4.4% (inactive)
C=CCNc1sc(C(=O)c2ccccc2)c(N)c1-c1nc2ccccc2s1 | -19.4% (inactive)
Cc1csc(SCCn2c(N3CCOCC3)nc3c2c(=O)[nH]c(=O)n3C)n1 | -13.7% (inactive)
CN(NS(=O)(=O)c1ccc(Br)cc1)c1nc(C(F)(F)F)nc2ccccc12 | 31.4% (active)
C[n+]1cn(/N=C/c2ccccc2)c2ccccc21 | 75.1% (active)
CCc1cc2c(=O)[nH]c(Cc3ccccc3)nc2s1 | 0.4% (inactive)
O=C(NC1=C(NC2CCS(=O)(=O)C2)C(=O)c2ccccc2C1=O)c1ccccc1 (stereo not drawn) | 104% (active)
CC(C)C(=O)NC(NC(=S)Nc1ccc(S(N)(=O)=O)cc1)C(Cl)(Cl)Cl (stereo not drawn) | -3.2% (inactive)
O=C(COC(=O)COc1ccccc1Cl)Nc1ccccc1OC(F)F | -10.4% (inactive)
Cc1nc(C)c(-c2csc(Nc3ccc(F)cc3)n2)s1 | 44.7% (active)
NS(=O)(=O)c1cccc(NC(=O)c2cc(=O)c3ccccc3o2)c1 | -9.2% (inactive)
O=C(Nc1nc(-c2cccs2)cs1)c1ccc(Cl)s1 | -18.7% (inactive)
COc1ccc2oc(C(=O)NCc3cc(OC)c(OC)cc3OC)c(C)c2c1 | 17.1% (inactive)
C/C(=N\Nc1ncc(Cl)cc1Cl)c1ccc(C#N)cc1 | -40.4% (inactive)
O=C(CNC(=O)c1cccc(OC(F)F)c1)OCc1cc(=O)n2cc(Br)ccc2n1 | 4.7% (inactive)
O=C(Nc1cccc(-c2nnc(-c3ccccc3)o2)c1)C1CC1 | 2.9% (inactive)
